Screening results as filed in PubChem BioAssay.
Shiga inhibitor: A qHTS for Small Molecule Inhibitors of Shiga Toxin | Vero cells, Shiga toxin protein synthesis inhibition reporter | inhibition, % at 38.7 µM | 290,000 tested, 9.2% active | AID 2315, 2010; in the data active = inhibition mostly above about 28%, no sharp cut-off; inactive = mostly below about 43%; note: 0% is about no effect
AMA1 RON2 block: qHTS for Inhibitors of AMA1-RON; Towards Development of Antimalarial Drug Lead: Primary Screen | AlphaScreen AMA1-biotinylated RON2 peptide binding | Potency, µM (series often up to 58.2 µM), for inactives: at the top dose activity change, negative = inhibition, hits mostly inhibitors | AID 720542, 2013 | Plasmodium falciparum AMA1 (3D7) - RON2 peptide interaction | 360,000 tested, 0.2% active; active = well fitted inhibition curve with a large enough effect; inconclusive = small, poorly fitted or top-dose-only effect; inactive = no such curve, though single readings can be large or run the other way;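 note: potency is the fitted concentration of half-maximal effect; 0% = vehicle wells and -100% = peptide control; nearly all actives have a fitted effect of over 45% in size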
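AMA1 (3D7) with his tag at 25 nM final met compounds first, then biotinylated RON2 peptide at 25 nM; detection used donor plus acceptor beads, 10 µg/mL apiece, read by AlphaScreen after 30 min at room temperature.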
MARV entry inh: qHTS for inhibitors of binding or entry into cells for Marburg Virus; Marburg virus pseudotyped entry inhibition, cell reporter; Potency, µM (titrated, usually from 37.8 µM), for inactives: at the top dose activity change, negative = inhibition, usual class: inhibitors; 300,000 tested, 1.8% active; calls by dose curve; tested in HEK293 cells; note: potency is the fitted concentration of half-maximal effect; % is set by controls: 0 for no effect and ±100 for the full control effect
Lassa entry inh: qHTS for Inhibitors of binding or entry into cells for Lassa Virus. Lassa virus pseudotype entry inhibition, cell reporter. Potency, µM (doses to about 37.9 µM), without a hit: at the top dose activity change, negative = inhibition, hits mostly inhibitors. 300,000 tested, 1.2% active; calls by dose curve; tested in HEK293 cells; note: potency is the fitted concentration of half-maximal effect; % is set by controls: 0 for no effect and ±100 for the full control effect; nearly all actives have a fitted effect of over 50% in size
CHX counter: Cycloheximide Counterscreen for Small Molecule Inhibitors of Shiga Toxin; cell reporter, cycloheximide protein synthesis inhibition counterscreen; max response, %; 300,000 tested, 12% active; in the data active = max response mostly above about 13%, no sharp cut-off; inactive = mostly below about 14%; note: read at 38.3 µM for the half of the compounds with a filed dose; 0% is about no effect
An asterisk follows results filed as active; ? = inconclusive; . = no result given; + = active, no number; [ ] = another dose, or the depositor's remark. The sample as a whole holds a higher share of hits than the screen did.

SMILES | Shiga inhibitor | AMA1 RON2 block | MARV entry inh | Lassa entry inh | CHX counter
CC(C)Oc1ccc(CCNC(=O)C2CCC(=O)N(Cc3cccc(F)c3)C2)cc1 (stereo not given) | 53.6 | 3.2% | -2.8% | -4.1% | 55.4*
CCOc1ccc(N(CC(=O)N2CCN(Cc3ccccc3)CC2)S(C)(=O)=O)cc1 | -5.3 | -12.3% | . | . | -2.1
COc1cccc(C(=O)Nc2cnn(C(C)C)c2)c1 | 93.5* | -27.4% | -4.3% | -3.2% | 32.0*
COc1ccc(C(=O)N/N=C/c2ccc(OC(=O)c3ccccc3)cc2)cc1 | 19.0 | 10.6% | 0.0% | 26.7% | -0.8
CCCS(=O)(=O)NCc1cn2cccc(C)c2n1 | -8.0 | -4.2% | 21.9% | 16.6% | 1.2
CCOC(=O)c1nnc2cc(-c3ccccc3)nn2c1C | 11.3 | -0.2% | ? | -21.8% | 28.4*
COc1ccc(C)cc1-n1nnnc1SCn1nnc2ccccc2c1=O | -3.6 | -0.3% | -24.8% | ? | -2.2
CCOc1ccc(-c2nnn(CC(=O)NCc3ccco3)n2)cc1 | 28.3 | 3.6% | ? | -13.4% | 25.6*
O=C(Nc1nc2ccc(Cl)cc2s1)[C@@H]1CCCN1C(=O)c1cccs1 | 80.5* | 16.7% | ? | ? | 82.1*
CCOC(=O)Cn1nnnc1C(C(C)C)N(Cc1cc2c(C)cc(C)cc2[nH]c1=O)C1CCCC1 (stereo not given) | -5.7 | 2.0% | 8.91µM* | ? | 2.9
CSC1=NSC2=NC(=O)/C(=C\c3cccs3)C(=N)N12 | 41.9* | 3.2% | ? | ? | 42.4*
COc1cc(C(=O)Oc2ccccc2/C=N/NC(=O)c2ccc(C)cc2)cc(OC)c1OC | 118.0* | -3.6% | ? | 8.91µM* | 87.2*
O=c1[nH]c(CN(CCc2ccccc2)S(=O)(=O)c2ccc(Cl)cc2)nc2ccccc12 | + | -0.5% | 1.3% | 1.6% | 20.8*
O=C(O)c1cc(NN=Nc2cccc([N+](=O)[O-])c2)cc([N+](=O)[O-])c1 | -6.1 | -4.9% | . | . | -2.3
Cc1nn(-c2ccc(N3CCCCC3)nn2)c(C)c1CCC(=O)NCc1ccccc1 | . | . | . | -2.9%[46.1 µM] | .
COCCCN1C(=O)c2ccc(C(=O)Nc3ccc(OC)cc3)cc2C1=O | 37.8 | 7.0% | 2.2% | ? | 14.8*
O=C(NNC(=O)c1ccccc1Br)c1cccc(Cl)c1 | 50.4* | 22.5% | ? | 4.1% | 83.1*
COc1ccc(CN2CCc3c(c(=O)n4ncc(C(=O)N5CCN(c6ccc(F)cc6)CC5)c4n3C)C2)cc1 | . | . | . | -17.6%[46.1 µM] | .
CC1S/C(=N/N=C2CCCCC2)NC1=O (stereo not given) | 32.7 | 12.5% | ? | 19.7% | 30.1*
Cc1ccc(C(=O)NC2CCN(CC(=O)Nc3cccc([N+](=O)[O-])c3)CC2)cc1 | -4.4 | -8.2% | 0.794µM* | -9.8% | -2.7
O=C(COC(=O)c1ccc(N2CCCC2=O)cc1)c1ccccc1 | 82.7* | -20.9% | 17.5%[46.1 µM] | 6.4% | 31.4*
COc1ccc(C(=O)Nc2cc(OC)c(NC(=O)Nc3ccccc3)cc2OC)cc1 | . | -9.2% | . | . | .
Cc1cc(Cl)ccc1N=c1ssnc1Cl | -14.3 | 20.8% | -8.4% | -22.6% | 3.5
Cc1ccc(-c2ccc(SCC(=O)c3ccccc3)nn2)cc1 | 66.4 | 25.7% | 0.3% | 3.1% | 30.5*
C=CCN=Cc1c(C)[nH]n(-c2ccccc2)c1=O | 93.5* | -7.9% | 1.0% | -5.3% | 22.1*
SMILES | Shiga inhibitor | AMA1 RON2 block | MARV entry inh | Lassa entry inh | CHX counter
Cc1cccc(NC(=S)NCCc2c[nH]c3ccccc23)c1 | -1.3 | -11.1%[2.32 µM] | ? | ? | 1.1
Cc1ccc(-n2ncc3c(NCc4ccco4)ncnc32)c(C)c1 | 15.2 | -4.4% | . | . | 15.9*
CCC(C)NC(=O)C1CC(=O)N(CCc2ccc(F)cc2)C1 (stereo not given) | -13.0 | -6.6% | 22.3% | 5.9% | -1.2
CCOC(=O)c1nc2ccccc2nc1C | -1.1 | -2.0% | -1.6% | 11.2% | -2.4
CC1CC(C)(C)NC(=S)N1CCCC(=O)Nc1ccc2c(c1)OCCO2 (stereo not given) | 115.6* | -8.3% | 29.8%[46.1 µM] | 19.1% | 41.5*
Cc1nnc(NC(=O)c2cc(-c3ccncc3)nc3c(C)cccc23)s1 | 32.2* | -8.9% | . | . | 36.0*
OC1(c2ccc(Cl)c(Cl)c2)C[n+]2ccccc2N1Cc1ccccc1 (stereo not given) | -15.9 | 9.1% | ? | ? | -0.8
O=[N+]([O-])c1cc(Cl)ccc1NCCNc1ncc(C(F)(F)F)cc1Cl | -9.0 | -5.5% | -2.3% | 7.4% | 3.3
Cc1ccc2c(C)c(C(=O)N(C)C(C)c3ccncn3)oc2c1C (stereo not given) | 54.5* | -0.2% | . | . | 12.9*
Cc1cccc(NC(=O)c2cc(-c3cc(C)cc(C)c3O)n[nH]2)c1 | 39.5* | 139.6% | . | . | 13.1*
C=CCNC(=O)c1ccc2nc(-c3ccccc3)c(-c3ccccc3)nc2c1 | 16.4 | 7.4% | -25.4% | ? | -4.6
O=C(Nc1ccc(Cl)cc1)N(Cc1nc2ccccc2c(=O)[nH]1)Cc1cccs1 | -1.4 | 42.6% | ? | -6.7% | -1.2
